# Assay results published in PubChem BioAssay.
# For part of these data: Entries with a potency or affinity are not part of this list. Active and inactive are the calls of the source. Unless noted, how the calls were made is not given here.
# How the values were obtained:
# [1] = molecular target: Cell division control protein 42 homolog (Homo sapiens) (UniProt P60953); assay: activated mutant Cdc42 GTP-binding inhibitors, dose response, biochemical, multiplex bead flow cytometry, Bodipy-FL-GTP (AID 1333;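 active means fitted half-maximal concentration within the tested dose range, moderate curve steepness, a statistically real signal drop, and little compound fluorescence or tag-binding interference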)
# [2] = molecular target: Cell division control protein 42 homolog (Homo sapiens) (UniProt P60953); assay: wildtype Cdc42 GTP-binding inhibitors, dose response, biochemical, multiplex bead flow cytometry, Bodipy-FL-GTP (AID 1334;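 active means fitted half-maximal concentration within the tested range, moderate curve steepness, significant signal drop, and little compound fluorescence or bead-linkage interference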); conditions: bead-based flow cytometry, Bodipy-FL-GTP binding to GST-Cdc42; at 100 µM (top of the series) unless noted
# [3] = molecular target: GTPase HRas (Homo sapiens) (UniProt P01112); assay: inhibitors of GTP binding to wildtype Ras, dose response, biochemical, multiplex bead flow cytometry (AID 1335;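 active means fitted half-maximal concentration within 10 nM to 100 µM, steepness 0.5 to 2, significant signal drop, low assay interference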); conditions: bead-based flow cytometry, Bodipy-GTP binding to GST-Ras; at 100 µM (top of the series) unless noted
# [4] = tested on: Ras-related protein Rab-7a (dog), GTP binding; assay: Rab7 GTP binding inhibitors, potency, dose response, biochemical, wildtype, multiplex bead flow cytometry (AID 1336)
# [5] = molecular target: Ras-related C3 botulinum toxin substrate 1 (Homo sapiens) (UniProt P63000); assay: wildtype Rac1 GTP binding inhibitors, dose response, biochemical, multiplex bead flow cytometry (AID 1340;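 active means dose curve with midpoint inside tested range, moderate steepness, plateau gap beyond fit error, low compound glow and bead-link interference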); conditions: GST-Rac1 beads, Bodipy-FL-GTP binding; at 100 µM (top of the series) unless noted
# [6] = molecular target: GTPase HRas (Homo sapiens) (UniProt P01112); assay: activated Ras mutant GTP binding inhibitors, dose response, biochemical, multiplex bead flow cytometry (AID 1341;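 active means dose-response curve with midpoint inside the tested range, moderate steepness, significant amplitude and little compound fluorescence or bead-attachment interference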;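 further: GST-tagged constitutively activated Ras mutant immobilized on beads and multiplexed with other GTPases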)
# Chain of GTPase HRas (Homo sapiens) (P01112 whole entry, looked up): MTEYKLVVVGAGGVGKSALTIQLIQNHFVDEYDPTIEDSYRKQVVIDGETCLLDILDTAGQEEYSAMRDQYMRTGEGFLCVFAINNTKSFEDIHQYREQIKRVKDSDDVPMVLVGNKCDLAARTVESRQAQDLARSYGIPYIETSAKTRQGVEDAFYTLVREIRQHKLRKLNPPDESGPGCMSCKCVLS
# Chain of Cell division control protein 42 homolog (Homo sapiens) (P60953 whole entry, looked up): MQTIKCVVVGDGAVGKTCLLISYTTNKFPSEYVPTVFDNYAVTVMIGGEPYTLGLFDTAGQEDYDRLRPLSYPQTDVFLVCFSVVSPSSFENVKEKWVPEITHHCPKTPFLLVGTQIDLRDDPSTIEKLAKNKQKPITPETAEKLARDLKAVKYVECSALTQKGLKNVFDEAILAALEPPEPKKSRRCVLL
SMILES,outcome [1],"fluorescence, percent of control (lower = inhibition) [2] [%]","GTP binding, percent of control [3] [%]",outcome [4],"GTP binding signal, raw median fluorescence (lower = inhibition) (MCF (arbitrary fluorescence units)) [5]",outcome [6]
CCOc1ccc(NC(=S)N=Nc2c(O)[nH]c3ccccc23)cc1,inactive,35.5,74.3,inactive,170,inactive
O=C(O)c1cccc(Oc2ccc([N+](=O)[O-])cc2)c1,inactive,62.7,61.7,inactive,0,inactive
Nc1nc(CN2CCN(c3ccccc3F)CC2)nc(N2CCCc3ccccc32)n1,inactive,28.5,69.6,inactive,210,inactive
O=C(N/N=C/c1c(O)n(Cc2ccccc2)c(=O)c2ccccc12)c1cccnc1,inactive,18.5,75.7,inactive,87,inactive
Cc1cccc(NCc2ccc(O)c3ncccc23)c1C,inactive,39.8,84.4,inactive,259,inactive
O=C(CCl)Nc1cccn2ncnc12,inactive,37.7,83,inactive,274,inactive
CCOc1cc(C2c3c(-c4ccccc4)n[nH]c3C(=O)N2c2ccc(C(=O)O)cc2)ccc1O (stereo not given),inactive,29,79.3,inactive,95.9,inactive
CC(C)Sc1nc(-c2ccccc2)cc(=O)[nH]1,inactive,88.8,156,inactive,170,inactive
O=C(COC(=O)/C=C/c1cccc([N+](=O)[O-])c1)NCc1ccc2c(c1)OCO2,inactive,34.8,82.9,inactive,254,inactive
O=C(C#Cc1ccc(-c2ccccc2)cc1)c1ccc([N+](=O)[O-])cc1,inactive,44.5,196,inactive,51.8,inactive
COc1ccccc1NS(=O)(=O)c1cc([N+](=O)[O-])ccc1N/N=C/c1sc(N2CCOCC2)nc1-c1ccccc1,inactive,73.1,81,inactive,230,inactive
N#Cc1c(=O)c2nc(NCc3ccccc3)ncc2n2ccccc12,inactive,41.3,48.1,inactive,0,inactive
COc1ccc(OCc2oc3ccc(OC)cc3c2C(=O)O)cc1,inactive,53.9,82.7,inactive,28.2,inactive
N=c1oc2ccc3ccccc3c2cc1-c1nc(-c2ccccc2)cs1,inactive,32.3,75,inactive,209,inactive
Cc1cc(C)n2nc(SCCOc3ccccc3F)nc2n1,inactive,34.1,72.5,inactive,144,inactive
Cc1ccc(-c2c(C(=O)O)c(C(=O)O)c3n2CCC3)cc1,inactive,32.3,78.1,inactive,239,inactive
CSc1nnc(-c2cc(Br)ccc2N=Cc2c(C)[nH]n(-c3ccccc3)c2=O)c(=O)[nH]1,inactive,24.2,67.4,inactive,183,inactive
COc1cccc(/C=C/C(=O)Nc2ccccc2N2CCOCC2)c1,inactive,33.2,83.5,inactive,243,inactive
COc1cc(N2CCCC2)c(OC)cc1/C=C(/C#N)c1cccc(F)c1,inactive,137,214,inactive,210,inactive
CCC(=O)c1ccc(OCC(=O)O)c(OC)c1,inactive,46.1,121,inactive,64.7,inactive
O=C(COc1ccccc1-c1ccccc1)N/N=C/c1ccncc1,inactive,33.3,77.4,inactive,247,inactive
CCOC(=O)/C=C1\SCC(=O)N1CCOc1cccc(Br)c1,inactive,94.9,164,inactive,185,inactive
O=S1(=O)N=C(N(CCO)/N=C/c2ccncc2)c2ccccc21,inactive,24.1,52.3,inactive,114,inactive
Cc1c(C(=O)N/N=C/c2ccc(-c3ccccc3[N+](=O)[O-])o2)sc(N)c1C#N,inactive,37.4,49.1,inactive,157,inactive
Cc1ccc(NS(=O)(=O)c2cc(NC(=O)c3ccc4c(c3)NC(=O)CS4)ccc2Cl)c(C)c1,inactive,36.1,86.2,inactive,282,inactive
O=C1/C(=C\c2ccc(-c3ccccc3Cl)o2)SC(=S)N1CC1CCCO1 (stereo not given),inactive,29.8,35.9,inactive,116,inactive
CCOC(=O)c1cnc(SCc2ccc(C)cc2)nc1N,inactive,32,82.3,inactive,238,inactive
Cc1nc2nc(SCC(=O)O)nn2c(C)c1Cc1c(F)cccc1Cl,inactive,28.4,75.3,inactive,221,inactive
Cc1noc(C)c1COc1cccc(C(=O)NCc2ccccc2Cl)c1,inactive,91.7,163,inactive,186,inactive
CC(C)n1c(O)c(N=Nc2ccc(Cl)nn2)c2ccccc21,inactive,69.1,78.2,inactive,196,inactive
